# Screens: PubChem, National Center for Advancing Translational Sciences (NCATS)
# Rows were chosen to be rich in hits. Some 2.3% of all compounds tested hit in one or more screens of this group.
# TDP43 rescue – TDP-43 toxicity inhibition in yeast; 410,000 tested, 1.8% active; Potency, µM (doses to about 46.1 µM), for inactives: at the top dose growth rescue (activation), actives largely listed as activators; AID 652104; TDP-43 expressing yeast growth rescue, BacTiter-Glo, 24 h; also: potency is read from the fitted curve at half-maximal effect; % of control where 0% means no effect; nearly all actives have a fitted effect of over 50% in size
#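 Growth rescue of TDP-43-toxic yeast measured as ATP luminescence (BacTiter-Glo). Cells grown to mid-log in raffinose, induced in galactose at OD600=0.02, exposed to compound 24 hr at 30 deg C.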
# Mm-Cpn inhibitor – inhibitors of Methanococcus maripaludis chaperonin TRiC (MmCpn). 330,000 tested, 0.031% active. Potency, µM (top dose mostly 76.9 µM), without a hit: at the highest dose activity, negative = inhibition, usual class: inhibitors. purified Mm-Cpn ATPase, ADP Transcreener TR-FRET; also: potency is read from the fitted curve at half-maximal effect; % is scaled to controls: 0 for no effect and ±100 for the full control effect; nearly all actives have a fitted effect of over 80% in size
#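 TR-FRET (320 nm excitation; 590 and 665 nm emission) reports ADP made from 10 uM ATP by 25 nM enzyme; compounds were preincubated 10 min, reaction run 30 min, both at 37°C.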
# aSyn yeast inh – inhibitors of alpha-synuclein toxicity in yeast; Yeast expressing alpha-synuclein, growth rescue, BacTiter-Glo, 24 h; Potency, µM (doses to about 46.1 µM), without a hit: at the top dose growth rescue (activation), usual class: activators; 370,000 tested, 0.14% active; also: potency is read from the fitted curve at half-maximal effect; % of control where 0% means no effect; nearly all actives have a fitted effect of over 65% in size
#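 Galactose-induced alpha-syn yeast (OD600=0.02, raffinose-pregrown) + pinned cpd, 24 hr, 30 deg C; growth by BacTiter-Glo luminescence. Growth restoration scores as activation.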
# CCT chaperon mod – modulators of cytosolic chaperonin (CCT/TRiC) activity; 360,000 tested, 0.3% active; AID 651819; activity change, % (test concentration not listed), hits read low; purified chaperonin ATPase assay, HTRF ADP detection, 30 min; in the data active = activity change below about -30%; also: % is scaled to controls: 0 for no effect and ±100 for the full control effect
#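 Nucleotide hydrolysis assay: TRiC at 20–40 nM final (set by batch activity) with 10 uM ATP, 30 min at 37 °C, in presence of 76 uM compound. Detection by competitive ADP HTRF, 30 min ambient.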
# FUS yeast rescue – FUS proteinopathy suppression in yeast; S. cerevisiae FUS-expressing, growth rescue, OD600, 24 h; Potency, µM (series often up to 76.6 µM), usual class: activators; 390,000 tested, 0.24% active; AID 1347120;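 also: potency is read from the fitted curve at half-maximal effect; plate controls were DMSO vehicle for no effect and reference control for full effect; nearly all actives have a fitted effect of over 55% in size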
#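 FUS-expressing yeast, raffinose-pregrown, induced in 2% galactose minimal medium at OD 0.005; compounds in a dilution series, 24hr at 30C. Growth restoration read as absorbance at 600 nm. CP55940 positive control, DMSO negative.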
# Abeta yeast res – compounds reversing amyloid beta toxicity in yeast. 410,000 tested, 0.063% active. yeast expressing A-beta42, growth rescue, OD600, 48 h; response scale: 0% DMSO, 100% iron-clioquinol control. Potency, µM (titrated, usually from 46.1 µM), hits mostly activators; also: potency is read from the fitted curve at half-maximal effect; nearly all actives have a fitted effect of over 55% in size
#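 Yeast A-beta toxicity model in growth medium with pinned compounds, 48 h at 30 C; growth read as absorbance at 600 nm. Normalized to FeCl3/clioquinol equimolar mix (positive) and DMSO (negative).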
# An asterisk follows results filed as active; i = inactive; ? = inconclusive; / = not tested or not shown; [ ] = dose if it differs, or a comment. Unless noted, calls follow the shape of the dose curve; as a rule, active = well fitted curve in the direction sought with a large enough effect; inconclusive = small, poorly fitted or top-dose-only effect, or another doubt; inactive = no such curve, though single readings can be large; an effect the other way counts as inactive or inconclusive.
SMILES,TDP43 rescue,Mm-Cpn inhibitor,aSyn yeast inh,CCT chaperon mod,FUS yeast rescue,Abeta yeast res
CCCOc1ccc(C(=O)NNC(=S)NC(=O)c2cc(-c3ccc(Cl)cc3)nc3ccccc23)cc1,13µM*,-2%,4%,0,i,i
NC(=S)NN=C1CCCCCCCCCC1,14µM*,/,14%,-3,/,i
C#CCOCCOCCOCCNc1nc(N2CCN(C(=O)CCCCCCCCCCNC(=O)[C@H](CCCCN)n3cc(CCO)nn3)CC2)nc(N2CCN(C(=O)CCCCCCCCCCNC(=O)[C@@H]([C@H](C)O)n3cc(C)nn3)CC2)n1,-1%,2%,-8%,0,?,i
CCOC(=O)C1CCCN(C(=O)c2ccc(C)c(NC(=O)c3nsc4ccccc34)c2)C1 (configuration not stated),?,/,/,/,?,i
CC(C)=NNc1nc(-c2ccc([N+](=O)[O-])cc2)cs1,13µM*,2%,6%,-6,i,i
O=C(Nc1ccccc1Br)c1cnn2c1NC(=C1CC1)C=C2C(F)F,/,/,2%,/,/,/
Cc1ccc(CNC(=O)c2ccc(CSCc3ccccc3C)o2)cc1,?,/,/,/,i,i
O=C1c2ccccc2N2C(=O)c3ccccc3[C@H]2N1c1ccccc1,20µM*,0%,6%,-1,i,i[9.22 µM]
CSCC(=O)N1CCC(CCC(=O)NC2CC2)CC1,-11%,0%,-18%,-53*,i,i
FC(F)(F)c1nc(=S)c2ccccc2[nH]1,10µM*,0%,-4%,-1,i,i
CC(C)(C)c1ccc(-c2nc3n(c(=O)c2C#N)CCS3)cc1,20µM*,-1%,-4%,-1,i,i
NS(=O)(=O)c1ccc(Nc2nc(-c3ccc(O)cc3O)cs2)cc1,4%,2%,-10%,2,/,i
c1ccc(Cc2nn3c(C4COc5ccccc5O4)nnc3s2)cc1 (configuration not stated),?,0%,-31%,-8,i,i
CCC(C)(C)c1ccc(Oc2ccc(N)cc2)cc1,?,5%,?,4,i,i
O=C(N/N=C/c1ccc(N2CCOCC2)cc1)c1ccccc1OCCOc1ccccc1,25µM*,-17%,4%,0,i,i
COc1cc(OC)c(OC)cc1/C=C/c1nccc2ccccc12,/,/,-17%,/,/,/
CCN(CC)C(=O)Cn1cc(C(=O)C(=O)N(C)C2CCN(C)CC2)c2ccccc21,7%,1%,-4%,-90*,/,i
COc1ccc(N(CCN2C(=O)c3ccccc3C2=O)C(=O)c2cccc([N+](=O)[O-])c2)cc1,11µM*,4%,14%,2,i,i
C(=C\c1ccnc2ccccc12)/c1cccs1,/,/,0%,/,/,/
CC(=O)c1c(C)nc(-c2ccccc2)nc1NC(=O)C(C)C,-6%,1%,-1%,0,i,i
C=C1C=C(C)n2ncc(C(=O)Nc3cccc(C(=O)Nc4cccc(C(F)(F)F)c4)c3)c2N1,/,/,-1%,/,/,/
CC(C)CC(COCc1ccc(Cl)cc1)N1CCN(C(=O)c2cccc(C(F)(F)F)c2)CCC1=O (configuration not stated),20%,-1%,11%,-3,32µM*,i
C[C@H]1[C@H](NC(=O)c2cccc(C(F)(F)F)c2)CC[C@@]23CCCN2C(=O)CCC[C@@H]13,/,/,/,/,i,/
CCOC(=O)c1sc(N)c(C(=O)OCC)c1C,?,0%,2%,-1,i,i
O=C(NC(=S)Nc1ccccc1Br)C1CC1,13µM*,/,-10%,2,i,i
SMILES,TDP43 rescue,Mm-Cpn inhibitor,aSyn yeast inh,CCT chaperon mod,FUS yeast rescue,Abeta yeast res
Fc1ccc(Br)cc1SCCc1ccncc1,11µM*,2%,-4%,-8,i,i
CC(=O)c1ccccc1OC(=O)c1c(F)cccc1F,0%,1%,-3%,0,i,i
COCc1cc(N2CCOCC2)nc(SCc2ccc(Cl)cc2)n1,-12%[0.397 µM],-1%,15%,-2,i,10µM*
CCN(C(=O)[C@@H](C)[C@@H](O)c1ccc(Cl)cc1)c1ccccc1,/,/,/,/,i,/
C#CCn1c(=NC(=O)c2cc(Cl)sc2Cl)sc2cc(S(N)(=O)=O)ccc21,-9%,50µM*,-3%,-2,i,i
COc1ccc(C(=O)/C=C/C(=O)N(Cc2ccc3c(c2)OCO3)C(C(=O)NC2CCCCC2)c2ccncc2)c(O)c1 (configuration not stated),?,-4%,?,-1,/,i
COc1ccc(-c2cn3c(C)c(C(=O)N4CCN(c5ccccc5F)CC4)sc3n2)cc1,0%,-2%,1%,-11,?,i
CC(=O)Nc1nc(-c2ccccc2)c(-c2ccccc2)s1,/,/,-1%,/,/,/
CCN=c1scc(-c2ccco2)n1/N=C/c1ccc(O)cc1,18µM*,0%,2%,-2,?,i
NS(=O)(=O)c1ccc(CCNC(=O)c2cc(-c3ccccn3)nc3ccc(Br)cc23)cc1,14%[9.22 µM],?,-7%,-32*,?,i
Cc1ccccc1-n1c(C)nnc1SC(C)C(=O)NCc1ccco1 (configuration not stated),/,/,-5%,/,/,/
CCOc1ccc(-c2noc(CCC(=O)O)n2)cc1,32µM*,-1%,0%,1,i,i
Cc1sc2ncn(CC(=O)N3CCN(c4ccccc4)CC3)c(=O)c2c1S(=O)(=O)N1CCC(C)CC1,-1%,/,/,/,25µM*,i
O=C(NCc1ccc(Cl)cc1)c1csc(-c2cccnc2)n1,16µM*,-2%,-1%,1,i,i
COc1ccccc1OCCn1c(CCNC(=O)C2CCCCC2)nc2ccccc21,/,/,1%,/,/,/
O=C(C[n+]1cccc(Cl)c1)c1ccc(F)cc1,/,/,8%,/,/,/
COc1ccccc1CNS(=O)(=O)c1ccc(Cl)s1,13µM*,0%,16%,-1,i,i
